The supplement of paper PMC10981050
Several values for one entry are separate records, joined by “and”; a condition that tells them apart may be missing. Equal values may be shown once. Where a name gives a salt, the structure may show the parent alone.

tested on: K562; test: cell viability relative to vehicle control; higher = less cytotoxic; conditions: 10 µM; SRSF2 genotype: SRSF2 P95H/wt
Procedure, shortened: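 Mutant clones made by CRISPR editing and their isogenic wild-type counterparts, from four leukaemia lines, were exposed to a single 10 µM dose of each library compound for 48 h. The supernatant was then removed and CellTiter-Glo luminescence was read. Viability was reported as percent of the on-plate vehicle control.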

| Structure (SMILES) | cell viability |
| --- | --- |
| CN1CCN(Cc2ccc(Nc3ncc(Cl)c(Nc4ccccc4S(=O)(=O)N(C)C)n3)cc2)CC1 | 42.8% and 43% |
| CC(C[N+](C)(C)C)OC(N)=O (stereo unspecified) [Bethanechol chloride] | 97.9% and 102% |
| CC1=CC(=O)[C@@H]2C[C@H]1C2(C)C [(-)-Verbenone] | 105% and 102% |
| C[C@@H](Nc1cc(F)cc(F)c1)c1cc(C(=O)N(C)C)cc2c(=O)cc(N3CCOCC3)oc12 | 87% and 91.9% |
| Cc1nc2cccc(N)c2c(=O)n1C1CCC(=O)NC1=O (stereo unspecified) [Avadomide(CC-122)] | 108% and 111% |
| CN1Cc2c(ccc3c2OCO3)[C@@]2(C)[C@@H](O)Cc3cc4c(cc3[C@@H]12)OCO4 [Corynoline] | 18.7% and 28.5% |
| COc1ccc(Oc2cc(NCCC(F)(F)F)c3ncc(-c4ccc(C(=O)NC5CC5)c(C)c4)n3n2)c(F)c1F | 103% and 102% |
| O=[N+]([O-])c1ccc(Sc2cccc[n+]2[O-])c2nonc12 | 0.23% and 0.26% |
| CC(=O)N1CCN(c2ccc(NC(=O)Cc3cnc(-c4ccnc(F)c4)c(C)c3)nc2)CC1 | 88.7% and 84.8% |
| C[C@@H]1CC[C@H]2C(C)(C)[C@H]3C[C@@]12CC[C@@]3(C)O [Cedrol] | 106% and 97.2% |
| CNC(=O)c1ccc(N2C(=S)N(c3cnc(C#N)c(C(F)(F)F)c3)C(=O)C23CCC3)cc1F | 98.6% and 98.8% |
| C=C1[C@@H]2CC[C@@H](C2)C1(C)C [Camphene] | 105% and 102% |
| CCCCCCCCC(=O)O [Nonanoic acid] | 98.3% and 102% |
| CC1(C)S[C@@H]2[C@H](NC(=O)[C@H](NC(=O)N3CCNC3=O)c3ccccc3)C(=O)N2[C@H]1C(=O)O [Azlocillin sodium salt] | 90.4% and 87.6% |
| COc1cc2ncnc(Nc3ccc(F)c(Cl)c3)c2cc1NC(=O)/C=C/CN1CCCCC1 | 63.7% and 73.8% |
| O=C1NS(=O)(=O)c2ccccc21 [Saccharin] | 99% and 89.3% |

| Structure (SMILES) | cell viability |
| --- | --- |
| CNC(=O)c1cnn(-c2nc(N)c3ncn([C@@H]4O[C@H](CO)[C@@H](O)[C@H]4O)c3n2)c1 [Regadenoson] | 106% and 105% |
| CCCc1cc(C(N)=S)ccn1 [Protionamide (Prothionamide)] | 99% and 98.7% |
| O=C(c1ccc(Oc2ccccc2)cc1Cl)c1c[nH]c2ncnc(N[C@@H]3CC[C@@H](CO)OC3)c12 | 9.11% and 19% |
| C=CC(=O)Nc1cc(Nc2nccc(-c3cn(C)c4ccccc34)n2)c(OC)cc1N(C)CCN(C)C | 1.58% and 2.37% |
| CC(=O)Oc1c(C)c(C)c2c(c1C)CCC(C)(CCC[C@H](C)CCC[C@H](C)CCCC(C)C)O2 (stereo partly specified) [Vitamin E Acetate] | 105% and 103% |
| C=CC(=O)Nc1ccc2ncnc(Nc3cccc(Br)c3)c2c1 | 66% and 72.7% |
| CC1(C)O[C@H]1COc1c2ccoc2cc2oc(=O)ccc12 [Oxypeucedanin] | 93.6% and 100% |
| Cc1nc2ccc(NC(=O)Nc3ccnc4cccnc34)cc2o1 | 99.3% and 105% |
| O=C(COc1ccc(C(=O)c2ccccc2)cc1)NC1CCN(Cc2ccccc2)CC1 [Adiporon] | 72.4% and 78.1% |
| CS(=O)(=O)Nc1cc2occ(NC=O)c(=O)c2cc1Oc1ccccc1 [Iguratimod] | 107% and 95.3% |
| Cc1ccnc(NS(=O)(=O)c2ccc(N)cc2)n1 [Sulfamerazine] | 99.9% and 106% |
| CC(=CCNc1ncnc2nc[nH]c12)CO [Trans-Zeatin] | 100% and 95.4% |
| CCCC(CCC)C(=O)O [Valproic acid sodium salt (Sodium valproate)] | 95% and 89.8% |
| C[C@]1(COc2ccc(N3CCC(Oc4ccc(OC(F)(F)F)cc4)CC3)cc2)Cn2cc([N+](=O)[O-])nc2O1 [Delamanid] | 97.1% and 93.5% |
| COc1ccc(CCC(=O)Nc2nc3ccc(Cl)cc3s2)cc1OC | 95.4% and 97% |

same assay, conditions: 10 µM; SRSF2 genotype: SRSF2 wt/wt

| Structure (SMILES) | cell viability |
| --- | --- |
| CO[C@H]1/C=C/O[C@@]2(C)Oc3c(C)c(O)c4c(O)c(c(/C=N/N5CCN(C6CCCC6)CC5)c(O)c4c3C2=O)NC(=O)/C(C)=C\C=C\[C@H](C)[C@H](O)[C@@H](C)[C@@H](O)[C@@H](C)[C@H](OC(C)=O)[C@@H]1C [Rifapentine] | 87.4% |
| O=C1NC(=O)/C(=C/c2ccc3c(c2)OC(F)(F)O3)S1 | 98.1% |
| CCOC(=O)c1ccc(N)cc1 [Benzocaine] | 94.2% |
| Cn1nc(C(C)(C)C)cc1C(=O)N[C@@H](Cc1cccc(Cl)c1)C(=O)NCC#N [Cathepsin Inhibitor 1] | 83.2% |
| Cc1c(C(=O)Nc2ccc(N3CCC(N4CCOCC4)CC3)c(C#N)c2)cnn1-c1ccc(Cl)cc1 | 47.6% |
| CCOC(=O)[C@H](CCc1ccccc1)N[C@@H](C)C(=O)N(CC(=O)O)C1Cc2ccccc2C1 [Delapril Hydrochloride] | 95.8% |
| CC1(C)[C@@H](O[C@H]2O[C@H](C(=O)O)[C@@H](O)[C@H](O)[C@H]2O[C@@H]2O[C@H](C(=O)O)[C@@H](O)[C@H](O)[C@H]2O)CC[C@]2(C)[C@H]3C(=O)C=C4[C@@H]5C[C@@](C)(C(=O)O)CC[C@]5(C)CC[C@@]4(C)[C@]3(C)CC[C@@H]12 [Ammonium Glycyrrhizate] | 99.3% |
| CCNC(=O)c1noc(-c2cc(C(C)C)c(O)cc2O)c1-c1ccc(CN2CCOCC2)cc1 [Luminespib (AUY-922, NVP-AUY922)] | 25.6% |
| C=CCc1cc(OC)c(O)c(C(=O)NCCO)c1 [Alibendol] | 103% |
| CN1CCN(Cc2ccc(Nc3ncc(Cl)c(Nc4ccccc4S(=O)(=O)N(C)C)n3)cc2)CC1 | 47.6% |
| CC(C[N+](C)(C)C)OC(N)=O (stereo unspecified) [Bethanechol chloride] | 102% |
| CC1=CC(=O)[C@@H]2C[C@H]1C2(C)C [(-)-Verbenone] | 96.3% |
| C[C@@H](Nc1cc(F)cc(F)c1)c1cc(C(=O)N(C)C)cc2c(=O)cc(N3CCOCC3)oc12 | 85.5% |
| Cc1nc2cccc(N)c2c(=O)n1C1CCC(=O)NC1=O (stereo unspecified) [Avadomide(CC-122)] | 111% |
| CN1Cc2c(ccc3c2OCO3)[C@@]2(C)[C@@H](O)Cc3cc4c(cc3[C@@H]12)OCO4 [Corynoline] | 24.2% |
| COc1ccc(Oc2cc(NCCC(F)(F)F)c3ncc(-c4ccc(C(=O)NC5CC5)c(C)c4)n3n2)c(F)c1F | 108% |
| O=[N+]([O-])c1ccc(Sc2cccc[n+]2[O-])c2nonc12 | 0.23% |
| CC(=O)N1CCN(c2ccc(NC(=O)Cc3cnc(-c4ccnc(F)c4)c(C)c3)nc2)CC1 | 82.3% |
| C[C@@H]1CC[C@H]2C(C)(C)[C@H]3C[C@@]12CC[C@@]3(C)O [Cedrol] | 96.6% |
| CNC(=O)c1ccc(N2C(=S)N(c3cnc(C#N)c(C(F)(F)F)c3)C(=O)C23CCC3)cc1F | 103% |

| Structure (SMILES) | cell viability |
| --- | --- |
| C=C1[C@@H]2CC[C@@H](C2)C1(C)C [Camphene] | 106% |
| CCCCCCCCC(=O)O [Nonanoic acid] | 102% |
| CC1(C)S[C@@H]2[C@H](NC(=O)[C@H](NC(=O)N3CCNC3=O)c3ccccc3)C(=O)N2[C@H]1C(=O)O [Azlocillin sodium salt] | 81.5% |
| COc1cc2ncnc(Nc3ccc(F)c(Cl)c3)c2cc1NC(=O)/C=C/CN1CCCCC1 | 87.8% |
| O=C1NS(=O)(=O)c2ccccc21 [Saccharin] | 93.9% |
| CNC(=O)c1cnn(-c2nc(N)c3ncn([C@@H]4O[C@H](CO)[C@@H](O)[C@H]4O)c3n2)c1 [Regadenoson] | 104% |
| CCCc1cc(C(N)=S)ccn1 [Protionamide (Prothionamide)] | 101% |
| O=C(c1ccc(Oc2ccccc2)cc1Cl)c1c[nH]c2ncnc(N[C@@H]3CC[C@@H](CO)OC3)c12 | 14.3% |
| C=CC(=O)Nc1cc(Nc2nccc(-c3cn(C)c4ccccc34)n2)c(OC)cc1N(C)CCN(C)C | 3.2% |
| CC(=O)Oc1c(C)c(C)c2c(c1C)CCC(C)(CCC[C@H](C)CCC[C@H](C)CCCC(C)C)O2 (stereo partly specified) [Vitamin E Acetate] | 106% |
| C=CC(=O)Nc1ccc2ncnc(Nc3cccc(Br)c3)c2c1 | 71.1% |
| CC1(C)O[C@H]1COc1c2ccoc2cc2oc(=O)ccc12 [Oxypeucedanin] | 97.6% |
| Cc1nc2ccc(NC(=O)Nc3ccnc4cccnc34)cc2o1 | 98.3% |
| O=C(COc1ccc(C(=O)c2ccccc2)cc1)NC1CCN(Cc2ccccc2)CC1 [Adiporon] | 73.9% |
| CS(=O)(=O)Nc1cc2occ(NC=O)c(=O)c2cc1Oc1ccccc1 [Iguratimod] | 110% |
| Cc1ccnc(NS(=O)(=O)c2ccc(N)cc2)n1 [Sulfamerazine] | 101% |
| CC(=CCNc1ncnc2nc[nH]c12)CO [Trans-Zeatin] | 104% |
| CCCC(CCC)C(=O)O [Valproic acid sodium salt (Sodium valproate)] | 102% |
| C[C@]1(COc2ccc(N3CCC(Oc4ccc(OC(F)(F)F)cc4)CC3)cc2)Cn2cc([N+](=O)[O-])nc2O1 [Delamanid] | 93.5% |
| COc1ccc(CCC(=O)Nc2nc3ccc(Cl)cc3s2)cc1OC | 92% |
